Results taken from PubChem BioAssay AID1159580 (chemical genetic matrix, 2015).
The whole screen tested about 5,500 compounds, of which about 2,000 (36%) were called active. About 18% were inconclusive and are not listed. Rule as the data show it: active = normalized growth mostly below about 0.91 (no sharp cut-off); inconclusive = no clear call, values can overlap the other calls; inactive = mostly above about 0.92. The list shows a part of the results.

Experiment: chemical genetic growth profiling, strain panel (AID 1159580);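 also: tested at 20 µM; growth read once vehicle control cultures reached saturation at 30 °C; 1 = growth at the plate median or of vehicle wells; lower values mean less growth of the strain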
Details: S. cerevisiae deletion strains, growth OD

Measured: normalized growth

COc1cc(O)c2c(=O)cc(-c3ccc(OC)c(-c4c(O)cc(O)c5c(=O)cc(-c6ccc(O)cc6)oc45)c3)oc2c1
inactive: locus YAL021C, strain ccr4, active compounds read low 0.991 | locus YAL026C, strain drs2, active compounds read low 0.982 | locus YAL030W, strain snc1, active compounds read low 1.01 | locus YBL061C, strain skt5, active compounds read low 0.996 | locus YBR009C, strain hhf1, active compounds read low 0.988 | locus YBR023C, strain chs3, active compounds read low 0.993 | locus YBR171W, strain sec66, active compounds read low 1.03 | locus YBR229C, strain ROT2, active compounds read low 0.948 | locus YBR231C, strain swc5, active compounds read low 0.972 | locus YBR279W, strain paf1, active compounds read low 1 | locus YCL011C, strain gbp2, active compounds read low 1.02 | locus YCL016C, strain dcc1, active compounds read low 1 | locus YCL029C, strain bik1, active compounds read low 0.992 | locus YCL061C, strain MRC1, active compounds read low 1 | locus YCL069W, strain vba3, active compounds read low 1.02 | locus YCR088W, strain abp1, active compounds read low 1.03 | locus YDL005C, strain med2, active compounds read low 1.03 | locus YDL035C, strain GPR1, active compounds read low 0.951 | locus YDL040C, strain nat1, active compounds read low 1.01 | locus YDL074C, strain BRE1, active compounds read low 1.01 | locus YDL101C, strain DUN1, active compounds read low 0.959 | locus YDL134C, strain PPH21, active compounds read low 0.917 | locus YDL185W, strain tfp1, active compounds read low 0.968 | locus YDL192W, strain arf1, active compounds read low 1 | locus YDR001C, strain nth1, active compounds read low 1.02 | locus YDR069C, strain doa4, active compounds read low 0.914 | locus YDR101C, strain arx1, active compounds read low 0.997 | locus YDR137W, strain rgp1, active compounds read low 1.05 | locus YDR150W, strain NUM1, active compounds read low 0.953 | locus YDR159W, strain sac3, active compounds read low 1.02 | locus YDR162C, strain NBP2, active compounds read low 0.915 | locus YDR195W, strain ref2 0.986 | locus YDR297W, strain sur2, active compounds read low 0.996 | locus YDR318W, strain mcm21, active compounds read low 0.987 | locus YDR334W, strain swr1, active compounds read low 1 | locus YDR335W, strain msn5, active compounds read low 1.03 | locus YDR388W, active compounds read low 0.986 | locus YDR392W, strain spt3, active compounds read low 0.91 | locus YDR502C, strain sam2, active compounds read low 0.978 | locus YEL003W, strain gim4, active compounds read low 1 | locus YEL037C, strain rad23, active compounds read low 1.01 | locus YEL061C, strain CIN8 (second series), active compounds read low 1.02 | locus YEL061C, strain CIN8, active compounds read low 0.934 | locus YER015W, strain faa2, active compounds read low 1 | locus YER016W, strain bim1, active compounds read low 1.01 | locus YER110C, active compounds read low 0.983 | locus YER111C, strain swi4, active compounds read low 1.01 | locus YER155C, strain BEM2 (second series), active compounds read low 0.962 | locus YER155C, strain BEM2, active compounds read low 1.03 | locus YER167W, strain BCK2, active compounds read low 0.957 | locus YFR010W, strain ubp6, active compounds read low 0.965 | locus YGL078C, strain dbp3, active compounds read low 0.987 | locus YGL167C, strain pmr1, active compounds read low 1.01 | locus YGL173C, strain kem1, active compounds read low 0.975 | locus YGL227W, strain vid30, active compounds read low 1.03 | locus YGL240W, strain doc1, active compounds read low 1.05 | locus YGL253W, strain hxk2, active compounds read low 1.03 | locus YGR078C, strain PAC10, active compounds read low 0.913 | locus YGR135W, strain pre9, active compounds read low 0.971 | locus YGR229C, strain SMI1, active compounds read low 0.92 | locus YGR252W, strain gcn5, active compounds read low 1.09 | locus YHR013C, strain ard1, active compounds read low 1 | locus YHR027C, strain rpn1, active compounds read low 1.01 | locus YHR030C, strain SLT2, active compounds read low 0.966 | locus YHR079C, strain IRE1 (second series), active compounds read low 0.994 | locus YHR094C, strain hxt1, active compounds read low 0.99 | locus YHR129C, strain ARP1, active compounds read low 0.931 | locus YHR142W, strain chs7, active compounds read low 1.05 | locus YHR200W, strain rpn10, active compounds read low 0.988 | locus YIL066C, strain RNR3, active compounds read low 0.88 | locus YIL073C, strain SPO22, active compounds read low 0.947 | locus YIL125W, strain kgd1, active compounds read low 0.99 | locus YIR030C, strain dcg1, active compounds read low 1.02 | locus YJL092W, strain hpr5, active compounds read low 1.02 | locus YJL095W, strain BCK1 (second series), active compounds read low 1.01 | locus YJL095W, strain BCK1, active compounds read low 0.939 | locus YJL115W, strain asf1, active compounds read low 1.02 | locus YJL129C, strain trk1, active compounds read low 1.06 | locus YJL134W, strain LCB3, active compounds read low 0.984 | locus YJL154C, strain vps35, active compounds read low 1.03 | locus YJL164C, strain tpk1, active compounds read low 0.98 | locus YJL166W, strain qcr8, active compounds read low 1.01
active: locus YBR021W, strain FUR4, active compounds read low 1.18 [resistant] | locus YGL248W, strain PDE1, active compounds read low 0.877
